Only some compounds are listed: those with a hit (about 4.9% of all), similar ones and a draw of the others.
Beta cell apopt: blocks beta cell apoptosis; INS-1E cytokine-induced death, ATP luminescence, 48 h; percent of positive-control rescue, neutral wells zero; protection from apoptosis, % (no concentration beside the values); 300,000 tested, 0.8% active; AID 435005;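 active = Every replicate reaches about 75%, or at least half do and their mean reaches it too, limit read from the data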;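 note: 0% = cytokine-treated negative control wells and 100% = positive control rescue; higher means more ATP so stronger rescue from cytokine killing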
PP5 primary: PP5 (human) phosphatase inhibition; inhibition, % at 6.7 µM; purified PP5c, OMFP substrate fluorescence; P53041; 320,000 tested, 0.18% active;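 active = inhibition above the campaign's mean inhibition across all tested compounds plus 3 SD, cut at about 9.5% in these data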;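 note: 0% = DMSO only and 100% = 100 µM cantharidin control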
PP1 inh: PP1-alpha (human) inhibition in PP5 counter-screen. P62136. purified PP1alpha, OMFP fluorescence. inhibition, % at 6.7 µM. 320,000 tested, 0.9% active. AID 2235;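 active = inhibition above the mean inhibition of all tested compounds plus 3 SD, computed separately for each screening campaign, cut at about 15% in these data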
Calb FLC: C. albicans growth modulation with fluconazole. growth inhibition, % (concentration not given with the values). C. albicans CaCi-2 (fluconazole-resistant clinical isolate) + fluconazole, Alamar Blue growth, 48 h. 300,000 tested, 0.57% active;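 active = growth inhibition above about 58% in most replicates, limit read from the data, passing the limit was not always enough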;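 note: all wells also contain fluconazole at 8 µg/ml as a sub-toxic cotreatment; 0% = median of DMSO wells and 100% = median of geldanamycin control wells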
CSC inhib: cancer stem cell inhibition; 300,000 tested, 1.1% active; cancer stem cell-like cells viability, luminescence; inhibition, % at 7.5 µM; in the data active = inhibition above about 75%; tested in HMLE shEcad cells
Mdm2-MdmX inh: disrupts the human Mdm2-MdmX interaction | SaOS-2 split-luciferase Mdm2/MdmX complementation, luminescence | inhibition, % at 8 µM | 330,000 tested, 3% active | AID 485346;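 active = inhibition of at least 50% at 8 µM in the primary screen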
Target sequence (O15151 whole entry, looked up): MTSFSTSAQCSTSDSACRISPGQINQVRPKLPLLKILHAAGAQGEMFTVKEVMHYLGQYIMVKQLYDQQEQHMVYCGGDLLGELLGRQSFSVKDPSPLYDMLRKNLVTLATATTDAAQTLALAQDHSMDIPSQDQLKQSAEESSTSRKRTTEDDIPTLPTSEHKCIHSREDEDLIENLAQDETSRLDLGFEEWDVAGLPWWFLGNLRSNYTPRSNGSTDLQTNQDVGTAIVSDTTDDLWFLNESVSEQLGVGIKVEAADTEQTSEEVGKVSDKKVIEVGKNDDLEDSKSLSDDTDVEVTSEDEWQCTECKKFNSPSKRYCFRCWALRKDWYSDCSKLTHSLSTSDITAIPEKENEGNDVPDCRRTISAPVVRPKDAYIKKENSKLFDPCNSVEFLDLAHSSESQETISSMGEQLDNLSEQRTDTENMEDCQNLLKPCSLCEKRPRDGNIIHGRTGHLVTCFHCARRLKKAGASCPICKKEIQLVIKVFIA
Target sequence (Q00987 whole entry, looked up): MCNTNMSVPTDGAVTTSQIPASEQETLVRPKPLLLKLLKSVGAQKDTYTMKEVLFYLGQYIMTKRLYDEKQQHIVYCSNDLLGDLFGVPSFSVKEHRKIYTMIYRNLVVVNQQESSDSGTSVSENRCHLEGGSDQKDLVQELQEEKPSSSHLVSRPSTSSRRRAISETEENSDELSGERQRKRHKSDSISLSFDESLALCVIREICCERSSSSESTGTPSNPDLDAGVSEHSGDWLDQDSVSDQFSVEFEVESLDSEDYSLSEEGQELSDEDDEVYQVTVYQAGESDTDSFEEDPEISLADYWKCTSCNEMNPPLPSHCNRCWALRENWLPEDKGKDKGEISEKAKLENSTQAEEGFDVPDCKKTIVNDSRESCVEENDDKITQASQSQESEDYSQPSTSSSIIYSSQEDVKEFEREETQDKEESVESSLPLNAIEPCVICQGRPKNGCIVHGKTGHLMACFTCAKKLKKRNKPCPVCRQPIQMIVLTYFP
Mdm2-MdmX conf: human Mdm2/MdmX binding inhibition, confirmed; luminescent assay; 10,000 tested, 55% active; shares compounds with Mdm2-MdmX inh; inhibition, % at 8 µM; AID 489028; in the data active = inhibition above about 40%
Full FLuc ctr: counter-screen for Mdm2/MdmX inhibitors: full-length luciferase. SaOS-2 full-length luciferase counterscreen, luminescence. shares compounds with Mdm2-MdmX inh. 6,200 tested, 77% active. inhibition, % at 8 µM;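 active = mean inhibition at 8 µM reaching about 37%, which flags the compound as non-specific, limit read from the data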;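 note: p53-null SaOS-2 cells with luciferase driven by a doxycycline-inducible promoter; compound on cells about two nights before reading with doxycycline added after day one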
* = called active by the depositor; u = inconclusive; x = no result shown.

SMILES	Beta cell apopt	PP5 primary	PP1 inh	Calb FLC	CSC inhib	Mdm2-MdmX inh	Mdm2-MdmX conf	Full FLuc ctr
CN(C)c1ccc(/C=C2/SC(=O)N(CCN=C3NS(=O)(=O)c4ccccc43)C2=O)cc1	4.3	-1.6	2.4	-3.3	0.8	60.5*	20.9	x
COc1cc(/C=C2/C(=O)N(C)C(=S)N2C)ccc1OCc1cccc(F)c1	-0.5	1.5	-3.5	4.0	-13.5	88.2*	23.9	x
CCC(=O)N1CCN(c2ccc(NC(=O)c3cc4ccccc4o3)cc2Cl)CC1	32.0	5.2	1.7	66.6	33.6	82.3*	25.1	x
COc1ccccc1NC(=O)c1cnc(Nc2ccccc2OC)c2ccccc12	25.8	5.5	-0.5	1.9	66.4	52.2*	57.8*	66.1*
O=C1N(c2ccccc2)C[C@@H]2C[C@@H](c3cccs3)N3CCC[C@@]123	8.9	0.0	1.0	0.5	-14.6	-10.2	x	x
CC(C)(C)c1ccc(/C=C(\c2nc3ccccc3[nH]2)S(=O)(=O)c2ccccc2)cc1	108.1*	0.9	9.3	-1.7	125.4*	92.5*	99.8*	51.5*
CN1CCN(S(=O)(=O)c2cccc(C(=O)N(Cc3ccccc3)c3ccccc3)c2)CC1	-4.2	-2.2	-2.4	-10.1	10.8	17.2	x	x
Cn1nnnc1Sc1ncnc2scc(-c3cccc(C(F)(F)F)c3)c12	-1.8	x	x	x	x	100.4*	99.4*	53.4*
Cc1ccsc1CN(C)C(=O)c1ccc(Oc2ccccc2)cc1	6.6	2.5	2.5	-0.5	3.7	-11.7	x	x
COc1ccc(C2c3c(ncn(Cc4ccco4)c3=N)Oc3ccc4ccccc4c32)cc1 (stereo not drawn)	-3.0	2.6	10.1	3.5	93.9*	87.7*	53.2*	88.5*
CC(C)C[C@H](NC(=O)c1nc[nH]c1C(=O)NCc1ccc(CNC(=O)OC(C)(C)C)cc1)C(=O)OCc1ccccc1	-5.0	5.5	12.0	6.0	-1.6	26.7	x	x
Cc1ccc2[nH]c(=O)c(CNS(=O)(=O)c3ccccc3)c(-c3ccccc3)c2c1	1.1	1.1	7.1	u	1.8	-10.7	x	x
O=S(=O)(NC1CC(NS(=O)(=O)OCC(Cl)(Cl)Cl)C2CCCCC12)OCC(Cl)(Cl)Cl (stereo not drawn)	-5.2	3.2	4.5	-11.0	83.4*	77.0*	69.6*	59.1*
C[C@H](NC(=O)c1nc[nH]c1C(=O)N1CCN(C(=O)OC(C)(C)C)CC1)C(=O)OC(C)(C)C	0.0	1.1	-4.3	x	15.9	7.5	x	x
COc1ccc(-c2cc(C#N)nc(Cl)n2)cc1	-6.2	-0.6	-0.6	-5.9	25.1	68.2*	33.6	38.2*
CCCOc1ccccc1/C=C1\SC(N2CCCCC2)=NC1=O	x	3.9	2.0	-5.4	24.4	85.5*	61.8*	63.9*
Cc1cc2cc3c(=O)[nH]c(=O)[nH]c3nc2cc1C	2.4	0.5	2.6	-7.0	11.8	53.1*	16.9	x
O=C(Cc1ncc(C(F)(F)F)cc1Cl)NCCc1ccccc1	-3.9	0.4	6.1	-3.6	9.3	26.0	x	x
COc1ccc([N+](=O)[O-])cc1Nc1c2ccccc2nc2ccccc12	66.3	5.0	-0.6	-1.6	130.7*	64.4*	63.4*	62.6*
CCOC(=O)c1cc(-c2ccc(F)cc2)n(CCC(=O)NC2CCN(Cc3ccccc3)CC2)c1C	5.1	3.8	-3.2	-4.4	9.6	44.0	x	x
COc1cccc(COCC(O)Cn2cnc3cc(C)c(C)cc32)c1 (stereo not drawn)	-4.7	1.3	1.8	u	-4.7	-0.1	x	x
O=C1c2cccc3c([N+](=O)[O-])ccc(c23)C(=O)N1c1nccs1	8.7	1.6	4.9	26.3	79.4*	92.4*	90.2*	27.0
Cc1ccc(NC(=O)O/N=C/c2c(C)nn(C(C)(C)C)c2C)cc1Cl	-1.9	3.3	-3.5	-6.5	1.4	79.5*	91.8*	54.0*
O=C(N/N=C/c1ccc(Sc2ccccn2)o1)c1cc2ccccc2cc1O	-5.0	0.0	10.9	-15.6	-5.4	24.7	x	x
O=C(Nc1ccccc1C(=O)O)/C(=C/c1ccc([N+](=O)[O-])cc1)NC(=O)c1ccc(Br)o1	-1.9	-0.1	9.2	5.9	-6.9	-6.3	x	x

Assay outcomes from PubChem BioAssay.
